# Measurements taken from PubChem BioAssay AID651661 (Broad Institute, 2012).
# Hit rate of the full screen: of about 350,000 compounds, about 2,300 (0.66%) were called active. The sample holds actives, similar compounds and a random draw of the others, so the mix is not that of the screen. A number with no mark means an inactive call.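 How the source made its calls: active means mean inhibition of at least 50% after viability correction, with every replicate also passing that limit; inconclusive means mean reaches 50% but only one of two replicates passes; inactive means the rest.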
# Test: EWS/Fli-driven NR0B1 reporter inhibitors, primary screen, A673 cells, NR0B1 luciferase, luminescence, MLPCN library (AID 651661);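 further: firefly luciferase signal divided by Alamar Blue viability fluorescence both relative to DMSO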
# Settings: viability-normalised, at 12.6 µM, stronger effect = higher value
row,SMILES,inhibition
1,CN1CCN(CCCCOc2ccccc2-c2ccccc2)CC1,-2.32%
2,COC(=O)C1=C(C)N(Cc2ccc(C(F)(F)F)cc2)C(=NCc2ccc(C(F)(F)F)cc2)NC1c1cccc(Cl)c1 (configuration not stated),55.4% (active)
3,C[C@@H]1CN([C@H](C)CO)C(=O)Cc2cc(NC(=O)Nc3ccccc3)ccc2O[C@H]1CN(C)Cc1ccc(Cl)c(Cl)c1,9.7%
4,COc1cccc2c1C(=O)c1c(O)c3c(c(O)c1C2=O)CC(O)(C(C)=NNC(=O)c1ccc(Cl)c(Cl)c1)CC3OC1CC(N)C(O)C(C)O1 (configuration not stated),63.6% (active)
5,O=C(NCC[C@H]1CC[C@@H](NS(=O)(=O)c2cccc(Cl)c2)[C@@H](CO)O1)c1cnccn1,-2.88%
6,COCC(=O)Nc1ccc2c(c1)OC[C@H](C)NC[C@H](C)[C@H](OC)CN(C)C2=O,-2.88%
7,Cc1ccc(-c2cc(=O)c3ccc(F)cc3[nH]2)cc1,-5.43%
8,C[C@H](O)C#Cc1ccc2c(c1)O[C@H](CN(C)C(=O)C1CCCCC1)[C@@H](C)CN([C@H](C)CO)S2(=O)=O,2.27%
9,COc1cccc(C#Cc2ccc([C@H]3[C@@H](CO)N(C(=O)c4ccccn4)[C@H]3C#N)cc2)c1,30.6%
10,COc1ccc2c3c([nH]c2c1)[C@H](CO)N(S(=O)(=O)c1cn(C)cn1)CC31CCN(CC2CC2)CC1,-3.8%
11,O=C(CCl)Nc1cccc(CP(=O)(c2ccccc2)c2ccccc2)c1,28.2%
12,O=C(c1cnccn1)N1CC(=O)N2[C@H](C1)[C@@H](c1ccc(C#CC3CCCCC3)cc1)[C@@H]2CO,-6.01%
13,C[C@@H]1CN([C@@H](C)CO)C(=O)Cc2cc(NC(=O)CCCCCC(=O)Nc3ccccc3N)ccc2O[C@@H]1CN(C)C(=O)NC1CCCCC1,2.61%
14,C[C@@H]1CN([C@@H](C)CO)C(=O)Cc2cc(NC(=O)CCCCCC(=O)Nc3ccccc3N)ccc2O[C@H]1CN(C)C(=O)Nc1ccc(C(F)(F)F)cc1,8.79%
15,CO[C@@H]1CN(C)C(=O)c2ccc(NC(=O)NC(C)C)cc2OC[C@@H](C)N(Cc2ccc(-c3ccccn3)cc2)C[C@H]1C,0.576%
16,C[C@H](CO)N1C[C@H](C)[C@@H](CN(C)Cc2ccc(Cl)c(Cl)c2)Oc2ccc(NC(=O)Nc3ccc(C(F)(F)F)cc3)cc2CC1=O,72.5% (active)
17,COc1ccc(OC)c(Cc2cnc3nc(N)nc(N)c3c2C)c1,62.9% (active)
18,O=C(C[C@@H]1C=C[C@@H](NS(=O)(=O)c2ccccc2)[C@H](CO)O1)N1CCN(c2ccccc2)CC1,2.46%
19,C[C@H](CO)N1C[C@H](C)[C@H](CN(C)Cc2ccc(C(F)(F)F)cc2)Oc2ccc(NC(=O)CCCCCC(=O)Nc3ccccc3N)cc2CC1=O,52.3% (active)
20,C[C@H](CO)N1C[C@H](C)[C@@H](CN(C)Cc2ccncc2)Oc2ncc(C#CC3CC3)cc2C1=O,-3.48%
21,Cc1noc(C)c1NC(=O)Nc1ccc2c(c1)CC(=O)N([C@H](C)CO)C[C@@H](C)[C@@H](CN(C)Cc1ccc(C(F)(F)F)cc1)O2,7.38%
22,C/C=C/c1ccc(C2[C@H]3CNC[C@@H]2N3Cc2cccc(F)c2)cc1 (some centres not stated),4.29%
23,CNC(=O)C[C@@H]1CC[C@H]2[C@@H](COc3ccc(NC(=O)NCc4ccccc4)cc3C(=O)N2C)O1,-5.62%
24,C[C@H](CO)N1C[C@H](C)[C@H](CN(C)Cc2ccc(C(=O)Nc3ccccc3N)cc2)Oc2ccc(NS(C)(=O)=O)cc2C1=O,27%

row,SMILES,inhibition
1,Cc1nc2ccccc2n1CC(=O)N/N=C/c1cccs1,3.45%
2,COc1cccc(/C=C2\SC(=S)N(CCCC(=O)N3CCOCC3)C2=O)c1,-15.9%
3,CC(C)CC#Cc1ccc2c(c1)O[C@H](CN(C)Cc1ccccc1F)[C@@H](C)CN([C@@H](C)CO)S2(=O)=O,-16.5%
4,C[C@H](CO)N1C[C@H](C)[C@@H](CN(C)S(=O)(=O)c2cn(C)cn2)OCCCC[C@H](C)Oc2ccc(NC(=O)Cc3ccccc3)cc2C1=O,2.69%
5,CC(C)OC(=O)N(C)C[C@@H]1OCc2ccccc2-c2c(n(C)c3ccccc23)C(=O)N([C@H](C)CO)C[C@H]1C,8.3%
6,Cc1cc(=O)c2ccc(NC(=O)c3ccccc3)cc2[nH]1,9.56%
7,COCC#Cc1ccc([C@@H]2[C@H](CO)N3C(=O)CN(C(=O)C4CCC4)C[C@@H]23)cc1,-1.21%
8,CC(=O)N(C)C[C@@H]1Oc2ncc(C#Cc3ccc(F)cc3)cc2C(=O)N([C@H](C)CO)C[C@@H]1C,-7.39%
9,CC1(C(=O)NCc2ccco2)Cc2c(-c3ccc4c(c3)OCO4)ccnc2O1 (configuration not stated),57.5% (active)
10,C[C@@H]1CN([C@@H](C)CO)C(=O)Cc2cc(NC(=O)CCCN(C)C)ccc2O[C@@H]1CN(C)Cc1ccc(-c2ccccc2)cc1,17.3%
11,CC(C)C#Cc1ccc([C@H]2[C@@H](CO)N3CCCCN(C(=O)Nc4ccccc4)C[C@H]23)cc1,1.61%
12,COc1cccc(NC(=O)N2CC[C@@H]3[C@@H](CO)N(C)c4ccc(-c5cccc(F)c5)cc4[C@@H]32)c1,-0.284%
13,CCC(=O)N1CC2(CN(Cc3ccc(Cl)cc3)C2)c2c([nH]c3cc(OC)ccc23)[C@@H]1CO,-10.6%
14,CN(C)CC(=O)N1[C@@H](C#N)[C@@H](c2ccccc2-c2ccccc2F)[C@@H]1CO,-0.399%
15,COc1ccc(CNS(=O)(=O)c2ccc(-c3cnc(C4CC4)o3)cc2)cc1,4.87%
16,COc1ccccc1-n1c(CNC(=O)c2ccccc2)nnc1SCC(=O)Nc1nnc(C)s1,4.12%
17,C[C@@H]1CCCCO[C@@H](CN(C)Cc2ccncc2)[C@H](C)CN([C@H](C)CO)C(=O)c2cc(NC(=O)NC3CCCCC3)ccc2O1,0.242%
18,C[C@H]1CN([C@@H](C)CO)C(=O)Cc2cc(NC(=O)C3CC3)ccc2O[C@H]1CN(C)S(=O)(=O)c1ccc(Cl)cc1,52.2% (active)
19,O=C(NCc1ccncn1)[C@@H]1[C@@H](CO)[C@@H]2Cn3c(ccc(-c4ccc(F)cc4)c3=O)[C@@H]2N1CC1CC1,5.67%
20,COc1ccc(OC)c(Cc2nnc(CCC(=O)NC3CCCC3)o2)c1,-17.8%
21,N#C[C@@H]1[C@@H](c2ccc(C#Cc3cccc(F)c3)cc2)[C@@H](CO)N1C(=O)C1CCC1,-10%
22,C[C@H]1CCCCO[C@@H](CN(C)Cc2ccc3c(c2)OCO3)[C@@H](C)CN([C@@H](C)CO)C(=O)c2cc(NC(=O)Nc3ccc(F)cc3)ccc2O1,73.8% (active)
23,COCC(=O)Nc1ccc2c(c1)C(=O)N(C)C[C@H](OC)[C@@H](C)CN(CCc1ccccc1)[C@@H](C)CO2,2.64%
24,CCCC(=O)Nc1ccc2c(c1)C(=O)N(C)[C@H]1CC[C@@H](CC(=O)NCC(F)(F)F)O[C@@H]1CO2,3%

row,SMILES,inhibition
1,COc1ccc(/C=C2\SC(=S)N(CCCC(=O)NC3CCCC3)C2=O)cc1OC,55.1% (active)
2,O=C(C1CCCCC1)N1CC(=O)N2[C@H](CO)[C@@H](c3ccc(-c4ccccc4F)cc3)[C@@H]2C1,-0.368%
3,COc1ccccc1-c1cc(NC(C)=O)c2ncc(-c3ccc(F)cc3)n2c1,13.6%
4,C[C@H](CO)N1C[C@H](C)[C@@H](CN(C)C(=O)NC2CCCCC2)Oc2ccc(NC(=O)c3ccncc3)cc2CC1=O,-1.15%
5,CC(C)NC(=O)N(C)C[C@H]1Oc2ccc(NC(=O)CCCCCC(=O)Nc3ccccc3N)cc2CC(=O)N([C@@H](C)CO)C[C@H]1C,-5.03%
6,CCOc1ccccc1N1CCN(C(=O)COc2ccc3c(C)cc(=O)oc3c2)CC1,6.43%
7,COC(=O)c1cc(C(=O)N(Cc2ccccc2)c2ccccn2)cc([N+](=O)[O-])c1,7.71%
8,CC(=O)N(C)C[C@H]1Oc2ncc(C#Cc3ccccn3)cc2C(=O)N([C@H](C)CO)C[C@@H]1C,1.56%
9,N#C[C@@H]1[C@H](c2ccc(C#Cc3cccc(F)c3)cc2)[C@@H](CO)N1C(=O)C1CCCC1,59.3% (active)
10,O=C(N[C@H]1CC[C@H](CCNS(=O)(=O)c2ccc(F)cc2)O[C@H]1CO)c1cccnc1,-0.681%
11,COC(=O)C1=C(C)N(Cc2cccc(C(F)(F)F)c2)C(=NCc2ccccc2)NC1c1ccc(Cl)cc1 (configuration not stated),36.5%
12,Cc1ccc(S(=O)(=O)N(C)C[C@@H]2Oc3ccc(NS(=O)(=O)c4ccc(F)cc4)cc3CC(=O)N([C@@H](C)CO)C[C@H]2C)cc1,-0.853%
13,Cc1ccc2nc(-c3ccncc3)cc(C(=O)Nc3ccc4c(c3)OCCO4)c2c1,57.8% (active)
14,CC[C@]1(O)C[C@@H]2CN(CCc3c([nH]c4ccccc34)[C@@](C(=O)OC)(c3cc4c(cc3OC)N(C)[C@H]3[C@@](O)(C(=O)OC)[C@H](OC(C)=O)[C@]5(CC)C=CCN6CC[C@]43[C@@H]65)C2)C1,63% (active)
15,CCOC(=O)c1cccc(NC(=O)CCOc2ccccc2)c1,-49.3%
16,COc1ccc(-c2cc(NC=O)c3ncc(-c4cc(OC)c(OC)c(OC)c4)n3c2)c(OC)c1,52.4% (active)
17,O=c1cc(-c2ccccc2)[nH]c2cc(F)ccc12,54.2% (active)
18,COc1ccc(NC(=O)Nc2ccc3c(c2)C(=O)N([C@@H](C)CO)C[C@H](C)[C@H](CN(C)Cc2ccc(C(F)(F)F)cc2)OCCCC[C@H](C)O3)cc1,6.84%
19,CC(C)Cn1c(N)c(C(=O)COC(=O)CN2C(=O)C3CC=CCC3C2=O)c(=O)n(C)c1=O (configuration not stated),10.8%
20,CCCNC(=O)[C@H]1[C@H](CO)[C@H]2Cn3c(cccc3=O)[C@H]2N1Cc1ccccc1Cl,-2.68%
21,NC(N)=Nc1nc(-c2ccccc2)c2cc(Cl)ccc2n1,63.6% (active)
22,O=C(Nc1cc(F)ccc1F)N1CCCCN2[C@H](CO)[C@@H](c3ccc(-c4cccnc4)cc3)[C@@H]2C1,-2.34%
23,C[C@@H]1CN([C@@H](C)CO)C(=O)c2cc(-c3ccncc3)cnc2O[C@@H]1CN(C)C(=O)C1CCCCC1,-4.18%
24,O=C1C=CC(=O)N1c1ccc(N2CCCCC2)cc1,70% (active)
